SMN2 splice enh: SMN2 splice variant enhancement; 2.8% of 210,000 active; Potency, µM (doses to about 46.1 µM), most hits filed as activators; HEK293 SMN2-luciferase splicing reporter, luminescence, 30-36 h; also: nearly all actives have a fitted effect of over 55% in size
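HEK293 cells carry an SMN2 minigene-luciferase reporter in which exon 7 inclusion puts luciferase in frame. Cells were seeded at 2000 cells/well, attached for 10-12 hours, then exposed to compounds for 30-36 hours at 37C before ONE-Glo luminescence.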
Rab9 prom act: Rab9 promoter activation; Huh7 Rab9 promoter-luciferase reporter, luminescence, 24 h; AID 485297; 2.8% of 320,000 active; Potency, µM (series often up to 9.22 µM), hits mostly activators; also: nearly all actives have a fitted effect of over 60% in size
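Huh7 cells stably carrying a Rab9 promoter-luciferase reporter, 1500 cells per well in OP-MEM I with 10% FBS, treated with compound 24 hours at 37C. Luciferase activity read by luminescence after 10 minutes with Amplite reagent.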
ELG1 DNA repair: inhibitors of ELG1-dependent DNA repair in HEK293T cells; HEK293T ELG1-luciferase reporter, luminescence, 16 h; DNA damage induced by 5-fluorouridine; Potency, µM (series often up to 46.1 µM), actives largely listed as inhibitors; 2.3% of 330,000 active; AID 504467; also: nearly all actives have a fitted effect of over 55% in size
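DMSO vehicle served as the neutral condition. Each well held 2,000 cells given 5-fluorouridine plus compound; after 16 hr at 37 °C/5% CO2, ONE-Glo was added and luciferase measured 30 min later.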
ELG1 genotox: genotoxicity induction in ELG1-luciferase HEK293T cells; HEK293T ELG1-luciferase reporter, luminescence, 16 h; Potency, µM (highest dose often 46 µM), hits mostly activators; 1.3% of 330,000 active; AID 504466; also: nearly all actives have a fitted effect of over 60% in size
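ELG1-luciferase HEK293T cells, 2,000/well; compound pinned in; 16 hr, 37 °C, 5% CO2; ONE-Glo, 30 min RT; luminescence on CCD imager.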
NPC1 prom act: NPC1 promoter activation; AID 485313; Huh7 NPC1 promoter luciferase reporter, 24 h; Potency, µM (series often up to 9.22 µM), usual class: activators; 2.4% of 320,000 active; also: nearly all actives have a fitted effect of over 60% in size
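Cells: Huh7 expressing luciferase under the NPC1 promoter, 1500/well. Seeded 2 h, compound added, incubated 24 h at 37 °C. Luciferase reagent, 10 min ambient, then luminescence.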
FLuc modulator: firefly luciferase modulation, counter-screen for miR-21 project | 6.9% of 360,000 active | P08659 | AID 588342 | Potency, µM (series often up to 57.5 µM), hits mostly inhibitors | purified FLuc, Km substrates, luminescence inhibition; also: nearly all actives have a fitted effect of over 55% in size
Target sequence (P08659 whole entry, looked up): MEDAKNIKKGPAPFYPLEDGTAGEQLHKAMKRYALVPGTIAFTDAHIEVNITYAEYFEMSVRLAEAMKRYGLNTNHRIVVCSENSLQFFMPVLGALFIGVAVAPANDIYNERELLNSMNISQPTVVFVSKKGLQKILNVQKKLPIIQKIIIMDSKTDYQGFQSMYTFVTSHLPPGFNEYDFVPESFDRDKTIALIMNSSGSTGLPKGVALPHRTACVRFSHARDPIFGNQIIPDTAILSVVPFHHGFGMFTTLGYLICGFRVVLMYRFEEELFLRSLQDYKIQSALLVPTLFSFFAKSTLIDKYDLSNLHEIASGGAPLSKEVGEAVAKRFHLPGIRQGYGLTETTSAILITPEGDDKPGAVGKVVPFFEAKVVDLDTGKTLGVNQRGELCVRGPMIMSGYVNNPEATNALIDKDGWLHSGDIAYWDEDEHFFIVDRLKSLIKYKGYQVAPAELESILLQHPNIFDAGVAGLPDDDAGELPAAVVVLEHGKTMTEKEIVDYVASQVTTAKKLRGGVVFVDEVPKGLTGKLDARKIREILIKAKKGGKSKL
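Purified P. pyralis luciferase (10nM final) with 10uM D-luciferin and 10uM ATP (Km levels) in 50mM Tris acetate pH 7.5, 10mM Mg acetate, 0.01% Tween-20, 0.05% BSA; qHTS 6-point titration, ~60 µM downward; luminescence read.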
Numbers stand for hits; 0 = inactive; ? = inconclusive; - = no result shown; [ ] = another dose, or the depositor's remark. Only some compounds are listed: those with a hit (about 9.2% of all), similar ones and a draw of the others. Calls follow the shape of the dose curve; as a rule, active = well fitted curve in the direction sought with a large enough effect; inconclusive = small, poorly fitted or top-dose-only effect, or another doubt; inactive = no such curve, though single readings can be large; an effect the other way counts as inactive or inconclusive.

SMILES	SMN2 splice enh	Rab9 prom act	ELG1 DNA repair	ELG1 genotox	NPC1 prom act	FLuc modulator
COc1cc2c(-c3ccc4[nH]ccc4c3)c(-c3ccc(C#N)cc3)oc(=O)c2cc1OC	-	0	?	0	0	0
O=C(NNc1nc2ccccc2o1)c1ccccc1	-	0.79µM	?	0	?	2.7µM
CC1CCc2c(sc(NC(=O)C3CCCO3)c2C#N)C1 (stereo unspecified)	11µM	3.2µM	?	?	3.5µM	11µM
Cc1ccc(CC(=O)NCc2nc(-c3cccc(C)c3)no2)cc1	0	-	-	-	-	0
COc1cccc(-c2cncnc2NCc2ccc(OC)cc2OC)c1	0	-	-	-	-	-
COc1cc(Cl)c(C)cc1NC(=O)C1CCN(c2nc3ccccc3n3cccc23)CC1	-	-	-	-	-	0
Cc1ccccc1CNC(=O)c1ccccc1N(C)S(=O)(=O)c1ccccc1	-	0	0	0	0	0
COc1ccc(C(=O)Nc2ccccc2C(N)=O)cc1	31.6µM	2µM	?	?	3.16µM	0[2.3 µM]
COc1ccc(-c2cc(CS(=O)(=O)c3ccccc3)on2)cc1	18µM	3.2µM	?	?	3.2µM	11µM
COC(=O)[C@@]1(Cc2ccc(F)cc2)[C@H]2c3cc(C(=O)N4CCCC4)n(CCc4c[nH]c5cc(F)ccc45)c3C[C@H]2CN1C(=O)c1ccccc1	0	-	-	-	-	-
Cc1cccc(Cn2c(SCc3ccc(C(=O)NCc4ccccc4F)cc3)nc3cccnc32)c1	-	-	-	-	-	0
COc1cccc(CNC(=O)c2cc3c(C)nc4ccccc4c3o2)c1	0	0	?	0	0	0
COc1cccc(C2=CC(c3cccc(OC)c3OC)n3nnnc3N2)c1 (stereo unspecified)	?	0	0	?	0	24µM
CNC(=O)/C(C#N)=C\c1ccc(CNS(=O)(=O)c2ccccc2)o1	0	0	0	0	0	0
Fc1ccc(-n2ncc3c(N4CCN(Cc5ccccc5)CC4)ncnc32)cc1	-	-	-	-	-	0
CCCc1ccc2oc(C(=O)N(Cc3ccncc3)CC3CCCO3)c(C)c2c1 (stereo unspecified)	-	0	?	0	0	0
Oc1ccccc1-c1cc(-c2ccc3c(c2)OCCO3)n[nH]1	3.2µM	0.71µM	?	0.37µM	0.5µM	0.34µM
O=C1CSc2ccc(S(=O)(=O)N3CCN(c4ccccc4F)CC3)cc2N1	-	0	?	0	0	0
CCOc1ccccc1CNC(=O)c1cc2oc3ccccc3c2n1CC	?	0	?	0	0	0
COc1ccc(CNC(=O)c2ccc(C(C)(C)C)cc2)cc1	-	2.82µM	?	?	3.16µM	3.01µM
CC(=O)Nc1cccc(NC(=S)Nc2ccc(F)cc2F)c1	?	0	0	0	0	0
N#Cc1ccc(CO/N=C/c2ccccc2)cc1	?	?	?	?	?	24µM
O=C(Cn1ncc2c3ccccc3n(Cc3ccc(F)cc3)c2c1=O)NCc1ccccn1	0	-	-	-	-	0
CCCc1ccc(-c2ccc(C(=O)Oc3ccc(Br)cc3)cc2)nc1	0	-	-	-	-	0
Clc1ncccc1-c1nnn(-c2ccccc2)n1	-	1.4µM	?	6.5µM	1.1µM	2.4µM
SMILES	SMN2 splice enh	Rab9 prom act	ELG1 DNA repair	ELG1 genotox	NPC1 prom act	FLuc modulator
CC1(C)CC(=O)/C(=N/Nc2ccc(Cl)cc2)CO1	-	1.8µM	?	?	1.8µM	6.7µM
CSc1ccc(CNC(=O)CCn2ccc3cc(S(=O)(=O)N4CCCC4)ccc32)cc1	-	0	?	0	0	0
CCCc1cc(=O)[nH]c(SCC(=O)c2c(N)n(C3CC3)c(=O)[nH]c2=O)n1	-	0	0	0	0	0
Cc1ccc(NC(=O)CCCN2C(=O)COc3ccc(C)cc32)c(C)c1	0	-	-	-	-	0
CCCCCc1ccc(OCCOCCn2c[n+](C)c3ccccc32)c(CCCCC)c1	0	0	7.3µM	0	0	0
Cc1ccc(Cn2cccc(NC(=O)NCc3ccccc3)c2=O)cc1	0	0	0	0	0	?
COC(=O)C1CCN(C(=O)CSc2ccccc2)CC1	0	0	0	0	0	0
Cc1oc(-c2cccc(Cl)c2)nc1CN1CCC(C(=O)NCc2ccc(F)cc2)CC1	0	-	-	-	-	0
Nc1cccc(/C=C/c2ccncc2)c1	-	0	?	0	?	16.9µM
O=C(CSC1=NS(=O)(=O)c2cc(F)ccc2N1)Nc1cccc(F)c1	-	0	0	0	0	0
CCCc1cc(C(=O)Nc2ccc(F)cc2F)no1	0	?	?	11.6µM	0	10.7µM
CCOc1ccc(C(=O)Nc2ccc3c(c2)OCCO3)cc1	-	0.398µM	?	2.31µM	0.501µM	2.13µM
CCOC(=O)c1ccc(NC(=S)N(CCCN2CCN(CC)CC2)Cc2cccs2)cc1	0	0	0	0	0	0
CCc1ccccc1OCC(=O)Nc1cccc(S(=O)(=O)NC2=NCCC2)c1	-	0	0	0	0	19µM
COC(=O)C1CCN(C(=O)c2ccc3nc(-c4cccc(OC)c4)oc3c2)CC1	-	2µM	?	?	1.8µM	21µM
CCOC(=O)c1sc(Nc2nc(OC)cc(OC)n2)nc1C	-	0	26µM	0	0	0
Cc1ccc(/C=N/N=C/c2ccc(C)cc2)cc1	?	?	?	21µM	?	2.4µM
Fc1ccc(-c2csc(-c3cccnc3)n2)cc1F	-	?	?	0	?	?
COC(=O)Cc1[nH]nc2c1C(c1ccc(O)c(OC)c1)C(C#N)=C(N)O2 (stereo unspecified)	-	0	0	0	0	0
CCOC(=O)c1ccc(NC(=O)c2sc3nc4n(c(=O)c3c2C)CCC4)cc1	-	0	23µM	0[9.26 µM]	0	0
COc1ccc(OCC(=O)OCc2cc(=O)n3cc(C)sc3n2)cc1	-	-	-	-	-	0
O=C(Nc1ccccc1)c1cc2ccccc2c(=O)s1	?	2.82µM	?	0	?	10.7µM
COC(=O)c1ccc(OCC(=O)c2ccccc2OC)cc1	0	0	?	0	0	?
CN(C)c1ccc(CN(C(=O)c2cc3ccccc3oc2=O)C2CCS(=O)(=O)C2)cc1 (stereo unspecified)	-	?	?	?	2.82µM	12µM
CN(CC(=O)Nc1ccc(Cl)c(C(F)(F)F)c1)C(=O)c1cn2ccccc2n1	-	0	0	23µM	0	?
SMILES	SMN2 splice enh	Rab9 prom act	ELG1 DNA repair	ELG1 genotox	NPC1 prom act	FLuc modulator
CCCCOC(=O)Nc1ccc(S(=O)(=O)Nc2onc(C)c2C)cc1	-	0	0	0	0	?
CN(C(=O)COC(=O)c1ccc(Cl)s1)C1(C#N)CCCCC1	-	0	0	0	0	19µM
C[C@@H]1COC(=O)[C@@H](CC(=O)OC(C)(C)C)C/C=C\C[C@@H](CC(=O)NCCO)C(=O)N1	-	-	0	0	-	-
Cc1ccc(C2NC(=O)NC3=C2CCc2ccccc23)cc1 (stereo unspecified)	0	0	?	?	?	3µM
Cc1ccc(NC(=O)c2c(C)nn(-c3ccccc3)c2Cl)cc1	0	0	?	0	0	15µM
Oc1[nH]c2ccccc2c1/C=N/c1nccs1	?	?	?	0	?	12µM
O=C1CSC(c2ccccc2)N1Nc1nc(N2CCOCC2)nc(N2CCOCC2)n1 (stereo unspecified)	-	0	6.5µM	0	0	0
Cc1ccsc1CN(Cc1ccco1)c1cnc(S(C)(=O)=O)nc1C(=O)Nc1ccc(Cl)cc1	-	-	-	-	-	0
CCOc1ccccc1N=NC1C(=O)N(C(N)=S)N=C1C (stereo unspecified)	-	0	0	0	0	0
Nc1nc2ccccc2n1C(=O)c1ccco1	12.6µM	2.51µM	?	?	?	10.7µM
Cc1cc(C)c2c(N)c(-c3nc4ccccc4[nH]3)sc2n1	12.6µM	2.82µM	?	?	?	?

Source: PubChem BioAssay (National Center for Advancing Translational Sciences (NCATS))
